Test [1] has as its target 6-phosphogluconate dehydrogenase, decarboxylating (Homo sapiens) (UniProt P52209). Briefly: inhibition of human phosphogluconate dehydrogenase – biochemical, recombinant enzyme, NADPH absorbance, primary screen (AID 1159550;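 active = at least 20% inhibition of 6-phosphogluconate dehydrogenase activity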). As to conditions: recombinant 6PGD, NADPH absorbance 341 nm; at 10 µM; stronger effect = higher value.
Test [2] in a line: EMT-state selective cytotoxicity in co-culture – imaging, PC-3E GFP, TEM4-18 mCherry, primary screen (AID 1345086;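 active = compounds killing one labelled cell type while sparing the other, by normalised counts and ratio limits, not self-fluorescent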;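 as to all read-outs here: cells exposed to compound for 72 h before imaging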;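 as to red/green cell ratio (normalised): normalised mesenchymal count divided by normalised epithelial count so high means epithelial killing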). The conditions noted are these: PC-3E GFP / TEM4-18 mCherry co-culture, imaging cell counts, at 1 µM; for red/green cell ratio (normalised): actives lie on both sides, counts scaled to control wells, 1 = unselective.
Test [3] can be described thus: viability loss with induced miR-34 in A549 – imaging, A549 dox-inducible miR-34, nuclei and caspase counts, primary screen (AID 1347080). The conditions noted are these: A549 miR-34 inducible, Hoechst nuclei count, 48 h.
Test [4] can be described thus: MELAS cybrid and Rieske KO viability enhancers – cell-based, MELAS cybrids, Rieske KO mouse fibroblasts, CellTiter-Glo, primary screen (AID 1508586;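 active = mean z-score across replicates of 1.96 or higher in either the MELAS or the Rieske mutant cell line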;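 also: z relative to plate mean and SD of compound and empty wells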). The conditions noted are these: low glucose.
The target of test [5] is Mitogen-activated protein kinase 7 (Homo sapiens) (UniProt Q13164). Briefly: Gal4-ERK5 driven luciferase induction – cell-based, HTS, primary screen (AID 1508626;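 active = luciferase signal above three times the same-plate solvent-only control wells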;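 also: luciferase driven by Gal4-ERK5 fusion binding five Gal4 sites before minimal TATA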). As to conditions: HeLa Gal4-ERK5 transactivation, 18 h, at 5 µM, stronger effect = higher value.
Test [6] is described as follows: blockers of polyQ-driven CASP3 activation – cell-based (AID 1583). The conditions noted are these: polyglutamine-induced caspase-3 activation, cell assay; stronger effect = higher value;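 tested at 10 µM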.
The nature of test [7]: yeast 75Q aggregation reduction – 75Q-TubU reporter (AID 1593). As to conditions: Yeast 75Q polyglutamine aggregation reporter.
The nature of test [8]: restoration of touch response, mutant HTT neurons – whole organism, C. elegans mechanosensory neurons, N-terminal huntingtin (AID 1599). The conditions noted are these: C. elegans polyQ-huntingtin mechanosensory neurons, stronger effect = higher value.
Test [9] can be described thus: blockers of cytochrome c efflux from mitochondria – biochemical, purified mitochondria (AID 1603).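 Also: mouse liver mitochondria challenged with calcium chloride; signal normalized to the plate average as 100%.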 As to conditions: stronger effect = lower value.
A short description of test [10]: polyglutamine aggregate formation blockers (AID 1604). As to conditions: polyglutamine-induced protein aggregation inhibition assay; stronger effect = higher value; tested at 2.5 µM.
Test [11] is described as follows: glutamate transport activators, MN-1 cells, MN-1 cell line (AID 1612).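 Also: tested at 1 µM final; 0% = mean of DMSO vehicle wells on each plate; positive means more glutamate uptake than control and negative means less.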 The conditions noted are these: MN-1 motor neuron cells, stronger effect = higher value.
Test [12] can be described thus: GFP-Q80 aggregate reduction, neuronal-like cells, cell-based, NGF-treated PC12, GFPQ80 (AID 1614).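 Also: lower means fewer inclusions and 0 means no inclusions at all.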 The conditions noted are these: PC12 NGF-treated GFP-polyQ80 inclusion reduction.
Test [13] is described as follows: 75Q-TubH aggregate inhibition, S. cerevisiae, yeast (AID 1616). As to conditions: S. cerevisiae 75Q-TubH polyglutamine aggregation suppression; stronger effect = higher value.
Test [14] in a line: compounds altering circadian rhythm period length – cell-based, LOPAC library, luminescence reporter (AID 2774; call rule not given here;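 also: values are relative to mean of DMSO wells on each plate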). As to conditions: circadian reporter cells, at 7 µM, actives lie on both sides.
The subject of test [15] is Hepatitis C virus NS3 helicase. Briefly: blockers of NS3h binding to ssDNA – biochemical, fluorescence polarization, LOPAC1280 library, primary screen (AID 687035; in the data active = inhibition above about 37%). As to conditions: Purified HCV NS3 helicase, Cy5-dT15 ssDNA binding fluorescence polarization; stronger effect = higher value; concentration not given here. Background: Fluorescence polarisation rises when a labelled molecule tumbles more slowly, as on binding a larger partner.

Test [16] can be described thus: blockers of cellular phospholipid synthesis – cell-based, LOPAC library, screen 4, primary screen (AID 1347384; call rule not given here). The conditions noted are these: animal cells, phospholipid biosynthesis inhibition screen; at 10 µM.
Test [17] is described as follows: galactose survival enhancers in mitochondrial complex I cybrids – cell-based, galactose medium, ATP luminescence, primary screen (AID 1645843;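 active = z-score of at least 1.8 in each of two replicates, scored against plate mean and spread of sample wells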;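 also: positive z means more ATP and so rescue of galactose-driven cybrid death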). The conditions noted are these: complex I mutant cybrid cells, 72 h, stronger effect = higher value.
Test [18] is described as follows: P. berghei load reduction in hepatocytes – cell-based, HepG2, luciferase luminescence, HepG2 viability, primary screen (AID 624349; in the data active = parasite load remaining mostly below about 12%, no sharp cut-off; inactive = mostly above about 10%;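 also: 100% = mean of DMSO negative control wells on the same plate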). As to conditions: P. berghei liver stage in HepG2, luciferase luminescence, concentration not given here; parasite load remaining: stronger effect = lower value; viability: measured here: HepG2 viability without parasites.
Setting [19] is: measured here: epithelial PC-3E GFP cell survival.
[20] abbreviates: measured here: mesenchymal TEM4-18 mCherry cell survival.
Where [21] appears, read: stronger effect = lower value, cell number ratio, induced over uninduced.
[22] abbreviates: measured here: relative caspase fold change +Dox/-Dox.
Where [23] appears, read: measured here: total cells with miR-34 induction, stronger effect = lower value.
[24] abbreviates: measured here: total cells without miR-34 induction.
The mark [25] stands for this setting: MELAS cybrid survival, CellTiter-Glo 48 h, stronger effect = higher value.
The mark [26] stands for this setting: Rieske KO mouse fibroblast survival, CellTiter-Glo 72 h.

The inhibition is the relative decrease from the control value, in per cent. In general, viability refers to a read-out of living cells in per cent, often relative to untreated cells.

Several values for one entry are separate records, joined by “and”; a condition that tells them apart may be missing. Equal entries are not always repeated. For some of these results: Measured potencies and affinities stand elsewhere. Activity calls are given as the source filed them.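 The calls were made as follows, unless noted: active = compounds whose cell count with miR-34 switched on is under 0.7 times the count with it off; inactive = the rest.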 Peptide text beside a SMILES is read from it.

Sequence of Mitogen-activated protein kinase 7 (Homo sapiens) (Q13164 whole entry, looked up, the tested form may be a part): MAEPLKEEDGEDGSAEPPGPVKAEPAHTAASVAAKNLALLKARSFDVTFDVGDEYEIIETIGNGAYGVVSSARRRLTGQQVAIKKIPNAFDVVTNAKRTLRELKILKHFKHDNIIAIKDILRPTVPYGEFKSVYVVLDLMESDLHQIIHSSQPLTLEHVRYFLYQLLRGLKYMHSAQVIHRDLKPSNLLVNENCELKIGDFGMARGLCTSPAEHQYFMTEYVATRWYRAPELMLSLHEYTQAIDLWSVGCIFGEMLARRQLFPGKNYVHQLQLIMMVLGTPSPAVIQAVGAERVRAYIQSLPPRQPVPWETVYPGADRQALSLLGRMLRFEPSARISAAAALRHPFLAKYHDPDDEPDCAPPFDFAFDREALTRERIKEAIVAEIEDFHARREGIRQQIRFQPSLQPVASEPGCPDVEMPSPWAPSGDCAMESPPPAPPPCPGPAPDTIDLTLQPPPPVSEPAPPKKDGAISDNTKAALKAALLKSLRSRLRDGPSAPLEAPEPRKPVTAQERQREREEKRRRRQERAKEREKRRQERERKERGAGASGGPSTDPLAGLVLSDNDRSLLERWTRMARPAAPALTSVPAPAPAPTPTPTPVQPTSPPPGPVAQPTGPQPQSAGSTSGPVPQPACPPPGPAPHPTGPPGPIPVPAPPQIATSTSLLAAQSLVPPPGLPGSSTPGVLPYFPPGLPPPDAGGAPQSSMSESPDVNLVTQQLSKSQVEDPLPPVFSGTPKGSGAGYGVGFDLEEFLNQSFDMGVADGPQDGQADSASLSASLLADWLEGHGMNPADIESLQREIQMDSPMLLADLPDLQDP
Sequence of 6-phosphogluconate dehydrogenase, decarboxylating (Homo sapiens) (P52209 whole entry, looked up): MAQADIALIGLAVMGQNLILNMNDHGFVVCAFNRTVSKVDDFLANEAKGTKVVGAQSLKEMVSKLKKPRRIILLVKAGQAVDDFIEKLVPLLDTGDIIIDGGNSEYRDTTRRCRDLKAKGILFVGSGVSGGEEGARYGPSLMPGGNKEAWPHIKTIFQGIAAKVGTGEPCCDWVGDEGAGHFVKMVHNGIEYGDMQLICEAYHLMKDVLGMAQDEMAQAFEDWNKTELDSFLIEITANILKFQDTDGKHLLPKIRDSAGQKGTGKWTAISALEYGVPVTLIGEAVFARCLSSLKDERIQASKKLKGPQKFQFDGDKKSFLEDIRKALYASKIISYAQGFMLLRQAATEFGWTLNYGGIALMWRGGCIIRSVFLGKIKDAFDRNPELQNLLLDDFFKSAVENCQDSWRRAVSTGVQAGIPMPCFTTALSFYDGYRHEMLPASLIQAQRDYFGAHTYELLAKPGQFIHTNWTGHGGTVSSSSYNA

With `COc1cc(O)c2c(c1)C(=O)c1cc(C)cc(O)c1C2=O`, the inhibition in test [1] is 36.5% (active). Further, the red/green cell ratio (normalised) in [2] was 1 (inactive). Further, the results for the normalised cell number in test [2] (setting [19]) and in test [2] (setting [20]) were 1 and 1.01, respectively. The fold change is 0.975 (inactive) in [3] (setting [21]) and 0.792 in [3] (setting [22]). Further, the cell count worked out at 9920 in test [3] (setting [23]) and 10200 in test [3] (setting [24]). Besides, the z-score in test [4] (setting [25]) was -0.364 (inactive); in test [4] (setting [26]) it was 0.659. For the same molecule, the luciferase signal in test [5] was 212 AU (inactive).

As for `NC(N)=NC(N)=Nc1ccccc1`, the inhibition is 53.4% and -16.9% in [6]; -3% (inactive) in test [15]; -4.29% (inactive) in test [1]. Besides, the score in [7] is 1.25 and 0.9. In addition, the rescue above control in [8] is -3.01 and 7.54. Also, the cytochrome c release ratio in [9] was 0.86 and 1.03. In addition, the inhibition of aggregation in test [10] is 72.2% and 69.7%. Further, the glutamate uptake change in [11] is -1.79% and -11.1%. Further, in [12], the inclusion score worked out at 2. The aggregation suppression score in test [13] was 1.39 and 0.87. For the same molecule, the period change in test [14] is 0.065 h (inactive). In test [2], the red/green cell ratio (normalised) was 0.97 (inactive). Moreover, the normalised cell number was 1.24 in test [2] (setting [19]) and 1.2 in test [2] (setting [20]). The fold change in test [3] (setting [21]) was 1 (inactive) and 0.938 (inactive); in [3] (setting [22]), 1.38 and 0.627. The cell count in [3] (setting [23]) was 9810 and 9310; in test [3] (setting [24]), 9810 and 9920. Further, in test [16], the result was inactive. The z-score in test [17] is 0.085 (inactive) and -0.065 (inactive).

As to `COc1ccc(-c2cc(=O)c3c(O)cc(O)cc3o2)cc1O`, the inhibition in test [1] was 11.1% (inactive). In addition, in test [2], the red/green cell ratio (normalised) is 0.91 (inactive). For the same molecule, the normalised cell number in test [2] (setting [19]) came out at 1.34; in [2] (setting [20]) it was 1.22. For the same molecule, the fold change in test [3] (setting [21]) was 0.906 (inactive); in test [3] (setting [22]) it was 0.637. The cell count was 8940 in [3] (setting [23]) and 9870 in [3] (setting [24]). Besides, the z-score in [4] (setting [25]) was -0.264 (inactive); in test [4] (setting [26]) it was 0.709.

With `O=C1C[C@@H](c2ccc(O)cc2)Oc2cc(O)cc(O)c21`, the figures for the inhibition in [6] and in test [1] were 11.6% and -3.37% (inactive), respectively. In addition, the score in [7] was 1.28. The molecule further displayed a rescue above control in test [8] of -15.8. In addition, the cytochrome c release ratio in test [9] stood at 1.08. This molecule also displayed an inhibition of aggregation in [10] of 57.7%. Besides, the glutamate uptake change in test [11] worked out at 9.95%. The molecule further yielded an inclusion score in [12] of 2. The aggregation suppression score in test [13] was 1.04. In addition, the red/green cell ratio (normalised) in test [2] was 1.16 (inactive). Besides, the normalised cell number is 0.96 in test [2] (setting [19]) and 1.12 in [2] (setting [20]). Also, the luciferase signal in [5] is 40 AU (inactive).

Turning to `COc1ccc2cc1Oc1ccc(cc1)C[C@H]1c3cc(c(OC)cc3CCN1C)Oc1c(OC)c(OC)cc3c1[C@H](C2)N(C)CC3`, the parasite load remaining in [18] was 84.6% (inactive). Besides, in test [18], the viability was found to be 98.6%. Besides, in test [1], the inhibition was 19.5% (inactive). Besides, the red/green cell ratio (normalised) in test [2] was 0.86 (inactive). Besides, the results for the normalised cell number in test [2] (setting [19]) and in test [2] (setting [20]) were 1.08 and 0.93, respectively. The fold change in test [3] (setting [21]) is 0.882 (inactive) and 1.13 (inactive); in [3] (setting [22]), 1.24 and 1.19. Further, the cell count in test [3] (setting [23]) is 7200 and 3450; in [3] (setting [24]), 8160 and 3060. Besides, in test [5], the luciferase signal was 68 AU (inactive).

For the molecule `CC(=O)N[C@@H](CC(=O)O)C(=O)N[C@@H](CCC(=O)O)C(=O)O` (Ac-Asp-Glu-OH), the inhibition is 12.9% in test [6] and -7.58% (inactive) in test [1]. The molecule further registered a score in test [7] of 1.12. The rescue above control in [8] was found to be 7.68. Further, in test [9], the cytochrome c release ratio is 1.15. For the same molecule, the inhibition of aggregation in test [10] was determined as 1.96%. In addition, the glutamate uptake change in [11] was 0%. Besides, the inclusion score in test [12] stood at 2. In addition, the aggregation suppression score in test [13] was determined as 1.06. The red/green cell ratio (normalised) in [2] was 0.86 (inactive). The normalised cell number is 1.17 in test [2] (setting [19]) and 1.01 in [2] (setting [20]). Further, the results for the fold change in [3] (setting [21]) and in test [3] (setting [22]) were 0.963 (inactive) and 0.542, respectively. Further, the cell count in test [3] (setting [23]) turned out to be 8810; in test [3] (setting [24]), 9150. For the same molecule, the z-score in [17] is -0.67 (inactive).

The values are drawn from PubChem BioAssay.
